# BAZ2B block: qHTS Assay for Inhibitors of BAZ2B; Bromodomain adjacent to zinc finger domain protein 2B (Homo sapiens), Q9UIF8; AlphaScreen BAZ2B-H3K14Ac peptide displacement; Potency, µM (highest dose often 114 µM), for inactives: at the top dose activity change, negative = inhibition, usual class: inhibitors; 4.4% of 360,000 active; AID 504333, 2011; also: % is scaled to controls: 0 for no effect and ±100 for the full control effect; nearly all actives have a fitted effect of over 60% in size
#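 Inhibition is scored as reduced AlphaScreen emission. The BAZ2B/b-H3(5-23)K14Ac complex (50 nM each) in PBS pH 7.4, 0.01% Tween-20 meets compound (up to 110 uM) for 30 min at RT before bead addition.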
# G9a inh: qHTS Assay for Inhibitors of Histone Lysine Methyltransferase G9a; Histone-lysine N-methyltransferase EHMT2 (Homo sapiens), Q96KQ7; G9a H3K9 monomethylation, AlphaScreen, 2 h; Potency, µM (series often up to 102 µM), inactives show at the highest dose activity, negative = inhibition, usual class: inhibitors; 8.8% of 350,000 active; AID 504332, 2011; also: % is scaled to controls: 0 for no effect and ±100 for the full control effect; nearly all actives have a fitted effect of over 75% in size
# Target sequence (Q96KQ7 913-1193 limits assumed): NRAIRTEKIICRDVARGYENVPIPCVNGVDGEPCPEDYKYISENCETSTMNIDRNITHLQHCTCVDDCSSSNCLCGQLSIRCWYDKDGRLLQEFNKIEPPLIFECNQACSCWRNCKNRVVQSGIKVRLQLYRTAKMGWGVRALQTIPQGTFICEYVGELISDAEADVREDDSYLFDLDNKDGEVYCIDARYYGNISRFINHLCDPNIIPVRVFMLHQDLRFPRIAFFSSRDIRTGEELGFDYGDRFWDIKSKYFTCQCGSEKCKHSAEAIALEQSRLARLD
#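 Readings reflect AlphaScreen signal from monomethyl-H3K9 antibody detection. HMT at 20 nM; substrate b-H3K9 500 nM; cofactor SAM 20 uM; 2 h RT reaction; compounds tested as titrations in qHTS with 15 min preincubation.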
# HP1b chromo inh: HTS for Inhibitors of HP1-beta Chromodomain Interactions with Methylated Histone Tails; Chromobox protein homolog 1 (Homo sapiens), P83916; AlphaScreen HP1-beta / biotin-H3K9me3 peptide binding; Potency, µM (top dose mostly 114 µM), for inactives: at the highest dose activity change, negative = inhibition, usual class: inhibitors; 0.56% of 390,000 active; also: nearly all actives have a fitted effect of over 70% in size
# Target sequence (P83916 whole entry, looked up): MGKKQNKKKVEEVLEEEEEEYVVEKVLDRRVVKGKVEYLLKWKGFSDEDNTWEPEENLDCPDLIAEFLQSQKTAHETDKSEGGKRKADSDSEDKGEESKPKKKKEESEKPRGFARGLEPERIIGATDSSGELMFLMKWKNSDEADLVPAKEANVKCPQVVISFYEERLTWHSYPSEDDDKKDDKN
#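 Compound inhibition of the preformed complex between 50 nM HP1-beta and 50 nM biotinylated H3K9me3 peptide was read by AlphaScreen. Buffer was PBS pH 7.4 with 0.01% Tween-20. Incubations ran 30 min at room temperature, with 10 ug/mL donor/acceptor beads.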
# JMJD2A Tudor: qHTS Assay for Inhibitors of JMJD2A-Tudor Domain | AID 504339, 2011 | Potency, µM (top dose mostly 114 µM), without a hit: at the top dose activity change, negative = inhibition, hits mostly inhibitors | 4.4% of 390,000 active | AlphaScreen JMJD2A-Tudor / H3K4me3 peptide binding; also: % is scaled to controls: 0 for no effect and ±100 for the full control effect; nearly all actives have a fitted effect of over 50% in size
# L3MBTL1 inh: qHTS Assay for the Inhibitors of L3MBTL1. Lethal(3)malignant brain tumor-like protein 1 (Homo sapiens), Q9Y468. AlphaScreen L3MBTL1–H3K9me1 peptide binding. Potency, µM (series often up to 57.1 µM), for inactives: top-dose activity, negative = inhibition, usual class: inhibitors. 0.66% of 230,000 active; also: % is scaled to controls: 0 for no effect and ±100 for the full control effect; nearly all actives have a fitted effect of over 60% in size
#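 First, the protein-peptide complex forms for 30 min at room temperature (L3MBTL1 50 nM, biotinylated H3K9me1 peptide 75 nM). Next, compounds are pin-transferred and incubated 30 min. Finally, AlphaScreen beads are added and read after 30 min.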
# * hit, by the source's call; ? = inconclusive; . = not tested or not shown; [ ] = another dose, or the depositor's remark. In the library only some 11% were active in any assay of this set; here they are far more common. Calls follow the shape of the dose curve; as a rule, active = well fitted inhibition curve with a large enough effect; inconclusive = small, poorly fitted or top-dose-only effect; inactive = no such curve, though single readings can be large or run the other way. Potency is read from the fitted curve at half-maximal effect.
SMILES,BAZ2B block,G9a inh,HP1b chromo inh,JMJD2A Tudor,L3MBTL1 inh
N#Cc1cc2c(nc1SCC(=O)O)CCCCC2,-25%,.,91%,5%,-10%
COCCNC(=O)c1ccc(CN2CCC(Cc3ccccc3)CC2)cc1,?,1%,35%,-3%,-4%
COc1ccc(CCNC(=O)CSCc2nc(-c3ccc(OC)c(OC)c3)oc2C)cc1OC,?,-4%[59 µM],21%,-20%,.
Cc1cc(C)nc(SCc2ccc(Cl)cc2)n1,39%,84%,101%,65%,17%
C=CCc1ccc(OCC(O)CN2CCCCC2)c(OC)c1 (centres undefined),-2%,?,28%,-20%,0%
COc1ccccc1CN1CCCC2(CCN(C(C)=O)CC2)C1,.,-3%[12.7 µM],.,.,.
COc1ccc2[nH]c3c(NCCC4=CCCCC4)ncnc3c2c1,28µM*,-18%[59 µM],-21%,50µM*,.
COC(=O)c1scc(-c2ccc(C)cc2)c1S(=O)(=O)N1CCN(c2ccccc2F)CC1,?,-8%[59 µM],-17%,2%,.
COc1ccc(C2/C(=C(\O)c3ccc4c(c3)OCCO4)C(=O)C(=O)N2c2nc(C)c(C(C)=O)s2)cc1 (centres undefined),?,45µM*,7%,-28%,.
CCOC(=O)N1CC=C2C(C#N)=C(N)C(C#N)(C#N)[C@H](c3ccccc3OCC)[C@H]2C1,-29%,-18%[12.7 µM],45%,-14%,.
O=C(CN1C(=O)CCSc2ccc(S(=O)(=O)N3CCOCC3)cc21)Nc1ccccc1Cl,?,-9%[59 µM],7%,-32%,.
COc1ccc(-c2cc(C(=O)Nc3cc(S(=O)(=O)N4CCOCC4)ccc3N3CCOCC3)c3ccccc3n2)cc1,-11%,-40%,39%,1%,-6%
Oc1ccc(-c2csc(-c3cccnc3)n2)c(O)c1,.,-5%,22%,-24%,1%
COc1ccc(N=CC=C2OC(C)(C)C(C)(C)O2)cc1OC,?,32µM*,40%,-26%,-3%
Cc1cc(C)cc(OCCCn2ccnc2)c1,?,.,27%,-27%,.
COc1ccc(-c2nnc(C3CCN(S(=O)(=O)c4ccccc4)CC3)o2)cc1,-2%,40µM*,34%,-12%,2%
CCOC(=O)C1CCCN(Cc2nc(N)nc(Nc3ccccc3OC)n2)C1 (centres undefined),?,26%,38%,56µM*,-2%
O=S(=O)(Nc1ccccc1)c1cccc2nsnc12,50µM*,?,?,?,-30%
O=c1[nH]c(Cc2ccccc2)nc2scc(-c3ccccc3)c12,-20%,-9%,14%,-12%,.
CCCCOc1ccc(C2c3c(-c4ccccc4O)n[nH]c3C(=O)N2Cc2ccncc2)cc1OC (centres undefined),?,8%[59 µM],-6%,?,.
Cc1nc2nc(SCC(=O)NCCc3ccc(Cl)cc3)nn2c(C)c1Cc1ccccc1,-15%,-3%[59 µM],2%,-27%,.
Cc1oc(-c2nc3ccccc3n2C)cc1C(=O)c1ccccc1,-36%,10µM*,-5%,?,-16%
CCn1c(C)c(C)c2cc(C(=O)N3CCN(c4ccccc4)CC3)ccc21,28µM*,?,?,45µM*,.
CCC(=O)Nc1ccc2nc3c(=O)[nH]c(=S)[nH]c3nc2c1,50µM*,32µM*,?,56µM*,.
CC1(C)CC(=O)C(C=Nc2ccccc2C(=O)O)=C(O)C1,5%,-24%[59 µM],47%,-23%,0%
SMILES,BAZ2B block,G9a inh,HP1b chromo inh,JMJD2A Tudor,L3MBTL1 inh
CCOC(=O)c1ccc2c(c1)N(Cc1cccc(C(F)(F)F)c1)C(=O)c1ccccc1S2(=O)=O,0%,3%[59 µM],49%,?,.
CN(C)c1ccc(-c2nc3ccccn3c2Nc2ccc3c(c2)OCCO3)cc1,-32%,2.2µM*,?,13µM*,.
Cc1cc(-c2n[nH]c(=S)n2Cc2ccco2)n(C)n1,-3%,8.9µM*,28%,20µM*,7%
COc1cccc(CNC(=O)Cc2ccc(NC(=O)N3CCSc4ncccc43)cc2)c1OC,-15%,-2%[59 µM],10%,-7%,.
CC(=O)OCC1=C(C(=O)O)N2C(=O)[C@@H](NC(=O)CSc3ccncc3)[C@@H]2SC1,.,2%[12.7 µM],.,.,.
Oc1ccc(-c2nc3ccccn3c2Nc2ccc3c(c2)OCCO3)cc1,40µM*,13µM*,-37%,50µM*,.
O=[N+]([O-])c1ccc(-c2ccc(/C=N/Nc3nc(NCc4ccccc4)nc(N4CCOCC4)n3)o2)cc1,?,25µM*,-1%,-32%,-22%
Cc1ccc(C)c(OCCCCn2ccnc2)c1,?,?,9%,?,.
COc1ccc(NC(=O)COc2ccc3c(C)cc(=O)oc3c2)cc1S(=O)(=O)N1CCCCC1,8%,11µM*,22%,-17%,-4%
C#CCOCCOCCOCCNc1nc(N2CCN(C(=O)[C@H](CCCCN)n3cc([C@@H](N)[C@H](C)CC)nn3)CC2)nc(N2CCN(C(=O)[C@H](CCC(=O)O)n3cc([C@@H](N)CCSC)nn3)CC2)n1,.,.,16%,79µM*,1%
CC(C)CCOP(=O)(c1ccc(N(C)C)cc1)C(Nc1ccccc1)c1ccc(N(C)C)cc1 (centres undefined),?,14µM*,-19%,45µM*,-2%
Nc1ccc(OCc2ccccc2)cc1[N+](=O)[O-],.,.,?,40µM*,.
O=C(Nc1ccc(Oc2ccc(NC(=O)c3ccco3)c(NC(=O)c3ccco3)c2)cc1)c1ccco1,-21%,-14%[59 µM],5µM*,-23%,-8%
CCCCn1c(N)c(N(CC)C(=O)c2ccc(N3CCCC3=O)cc2)c(=O)[nH]c1=O,0%,50µM*,30%,-3%,11%
Cc1ccc(C)c(N2CCN(C(=O)C3CCN(S(=O)(=O)c4cn(C)cn4)CC3)CC2)c1,-13%,7%[59 µM],-12%,-21%,.
CCCSc1ncc(Cl)c(C(=O)Nc2sc3c(c2C(=O)NCC)CCCC3)n1,-6%,-27%[59 µM],14%,-15%,.
CC(C(=O)N(C)Cc1ccccc1)N1CCN(C/C=C/c2ccccc2)CC1 (centres undefined),35µM*,20µM*,?,1.6µM*,-4%
Cc1ccccc1NC(=O)CSc1nc2c(c(=O)n(C)c(=O)n2C)n1C,-14%,71µM*,16%,-7%,.
CCCC(=O)NC(c1ccc(C)cc1)c1ccc2cccnc2c1O (centres undefined),14µM*,-4%,56%,56µM*,-26%
O=C(CSc1ncnc2sc3c(c12)CCCCC3)NCc1ccco1,?,?,29%,-16%,.
CCC1CCCCN1CCCNC(=O)c1[nH]c2ccccc2c1Sc1ccc(Cl)cc1 (centres undefined),-36%,-44%[59 µM],43%,-6%,.
CC1(C)CC(=O)c2cc(N=C/C(C(=O)c3ccccc3)=C(\O)c3ccccc3)c(=O)oc2C1,-28%,25µM*,36%,?,19%
Cc1ccc(S(=O)(=O)Nc2ccc(=O)n(Cc3ccc(Cl)c(Cl)c3)c2)cc1,60%,?,?,?,-6%
